Screens: PubChem, National Center for Advancing Translational Sciences (NCATS)
In the library only some 12% were active in any assay of this set; here they are far more common.
PLK1 PBD block: inhibitors of human PLK1 polo-box domain binding; Potency, µM, for the others: max response, negative = inhibition, hits mostly inhibitors; P53350; Plk1 PBD binding of FITC phosphopeptide, fluorescence polarization; 2.8% of 360,000 active; AID 720504; also: series mostly up to about 57 µM; nearly all actives have a fitted effect of over 65% in size
Sfp PPTase inh: Sfp phosphopantetheinyl transferase inhibition; 3.5% of 310,000 active; Potency, µM, inactives show largest response in the series, negative = inhibition, most hits filed as inhibitors; Biochemical Sfp PPTase activity, qHTS; AID 1490; Q9F4F7;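 also: the enzyme is Sfp with the accession as filed and its product quenches rhodamine fluorescence; 0% = enzyme reaction without inhibitor and -100% = no enzyme wells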
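Reaction rates are the 30-min fluorescence difference (ex 525, em 598 nm) in wells containing 15 nM Sfp, 5 uM rhodamine-CoA and 12.5 uM BHQ-2-YbbR at pH 7.6 with 10 mM MgCl2.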
ALDH1A1 block: ALDH1A1 (human) enzyme inhibition | Purified ALDH1A1, NADH fluorescence, propionaldehyde substrate | Potency, µM (titrated, usually from 75.3 µM), without a hit: top-dose activity, negative = inhibition, hits mostly inhibitors | 7.3% of 220,000 active; active = well fitted inhibition curve with a large enough effect, not every such curve was filed as active; inconclusive = small, poorly fitted or top-dose-only effect, or another doubt; inactive = no such curve, though single readings can be large or run the other way;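 also: plate controls were no enzyme wells and a reference inhibitor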
Gal4-VP16 FLuc: counter-screen for ROR gamma inhibitors: Gal4-VP16 reporter; 3.5% of 310,000 active; Drosophila S2 Gal4-VP16 UAS-luciferase, luminescence, 20 h; Potency, µM (titrated, usually from 53.6 µM), for the others: at the highest dose activity, negative = inhibition, most hits filed as inhibitors;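 also: Gal4-VP16 expression switched on by copper sulfate through the metallothionein promoter; nearly all actives have a fitted effect of over 50% in size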
RORgamma inh: blocks mouse ROR gamma transcriptional activity | 5.4% of 310,000 active | AID 2551 | P51450 | Drosophila S2 Gal4-RORgamma UAS-luciferase reporter, 20 h | Potency, µM (doses to about 53.6 µM), inactives show at the highest dose activity change, negative = inhibition, most hits filed as inhibitors; also: nearly all actives have a fitted effect of over 60% in size
Target sequence (P51450 whole entry, looked up, the tested form may be a part): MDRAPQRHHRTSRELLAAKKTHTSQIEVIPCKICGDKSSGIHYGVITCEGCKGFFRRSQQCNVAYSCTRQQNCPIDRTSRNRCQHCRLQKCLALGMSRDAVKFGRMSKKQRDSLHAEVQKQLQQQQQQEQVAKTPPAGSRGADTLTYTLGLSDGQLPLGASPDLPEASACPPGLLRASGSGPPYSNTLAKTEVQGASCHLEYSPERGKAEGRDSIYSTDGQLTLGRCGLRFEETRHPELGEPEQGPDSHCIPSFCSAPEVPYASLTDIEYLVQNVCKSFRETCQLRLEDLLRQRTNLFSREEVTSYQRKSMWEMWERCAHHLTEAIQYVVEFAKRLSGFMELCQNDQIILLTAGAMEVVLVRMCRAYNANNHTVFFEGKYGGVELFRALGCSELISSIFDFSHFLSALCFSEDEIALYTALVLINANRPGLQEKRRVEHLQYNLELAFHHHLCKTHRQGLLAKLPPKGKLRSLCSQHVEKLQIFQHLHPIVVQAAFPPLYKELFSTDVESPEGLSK
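Luciferase reporter read in Schneider cells carrying Gal4-RORγ (mouse) and UAS-Photinus luciferase; cells given compound 1 h before 700 uM copper sulfate induction, then incubated 20 h at ambient temperature.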
Starred values were filed as active, the others as inactive; u = inconclusive; x = not tested or not shown; [ ] = remark or other dose. Unless noted, calls follow the shape of the dose curve; as a rule, active = well fitted curve in the direction sought with a large enough effect; inconclusive = small, poorly fitted or top-dose-only effect, or another doubt; inactive = no such curve, though single readings can be large; an effect the other way counts as inactive or inconclusive. Unless noted, % is scaled to controls: 0 for no effect and ±100 for the full control effect; potency is read from the fitted curve at half-maximal effect.

SMILES | PLK1 PBD block | Sfp PPTase inh | ALDH1A1 block | Gal4-VP16 FLuc | RORgamma inh
COc1cc(C)c(-c2[nH]ncc2-c2csc(C)n2)c(O)c1 | 29.9µM* | 0.1% | 10.8% | -13.8% | -7.0%[10 µM]
Cc1ccc(CN2C(=O)c3ccccc3Sc3ccc(C(=O)NCCCN4CCOCC4)cc32)cc1 | -3.7% | -15.4% | x | -2.6% | -17.1%
CSc1ncccc1C(=O)N1CCCC(N2CCN(c3ccccc3C)CC2)C1 (stereo not drawn) | 5.2% | x | x | x | x
Cc1ccc(C(C)C)n1C(=O)OC(C)(C)C | x | 4.9% | 9.4%[13.5 µM] | 5.4%[10 µM] | -20.4%[10 µM]
c1ccc(N2CCN(c3cccc(-c4cc5ccccc5s4)n3)CC2)nc1 | -5.3% | x | x | x | x
Cc1nc(N2CCN(C(=O)c3ccco3)CC2)c2c3c(sc2n1)CC(C)CC3 (stereo not drawn) | -15.3% | u | 12.6µM* | u | u
COc1ccc(C2CC(=O)N3CN(Cc4ccco4)CSC3=C2C#N)cc1 (stereo not drawn) | 26.7µM* | 1.41µM* | 10µM* | 3.0% | -10.5%
O=C(Nc1ccccc1)c1ccc[nH]1 | 18.9µM* | 20.0% | 7.0% | 13.3% | -2.3%
CCCC[C@@H]1C[C@H]1C(NC(=O)c1ccco1)c1ccccc1C(F)(F)F (stereo partly drawn) | x | 23.0% | -22.2% | -13.1% | 28.9%
O=c1[nH]c2cc3c(cc2cc1CN(CCc1ccccc1)Cc1nnnn1C1CCCC1)OCCO3 | x | u | u | -0.3% | 4.4%[10 µM]
COC(=O)N/N=C/c1cn(CCOc2ccc(OC)cc2)c2ccccc12 | 2.2% | -0.6% | x | 6.5% | 35.0%
C#CCNC(=O)C[C@@H]1C[C@@]2(C(=O)OC)CC(C)(C)CC=C2N(CCCCCCCC)C1=O | 1.0% | x | x | x | x
O=C(O)/C=C/C(=O)NNC(=O)c1ccccc1Br | -7.0% | 56.2µM* | 11.2µM* | -16.0% | 11.2µM*
NC(=O)C1CCN(C(=S)c2ccc(-c3ccc(Br)cc3)o2)CC1 | 11.9µM* | 15.8µM* | -5.8% | 2.6% | 17.3%
CCOC(=O)c1cnc(-n2nc(C)cc2C)[nH]c1=O | -14.8% | 50.1µM* | x | -26.8% | 6.31µM*
CN(CCc1ccc(Cl)c(Cl)c1)CCN1CCCCCC1 | x | 24.9% | -6.0% | -1.8% | -35.6%
Cn1c(CCNC(=O)c2ccccc2Cl)n[nH]c1=S | -9.5% | 2.2% | -4.6% | -3.1% | -18.9%
CC(=O)ON=C1C=CC(=C(C#N)c2ccccc2)C=C1 | 2.38µM* | x | x | x | x
C=C1C2c3ccccc3C(CC2(C)O[Si](C)(C)C)N1C(=O)OC (stereo not drawn) | x | -1.0% | 3.1%[13.5 µM] | x | x
c1ccc(-c2n[nH]c3c2oc2ccccc23)cc1 | x | -22.4% | -4.1% | -22.2% | -41.5%
CCCCNC(=O)C1(C)CCCCN1C(=O)c1ccc(OC)c(C(F)(F)F)c1 (stereo not drawn) | 3.2% | x | x | x | x
Cc1cccc(C(=O)NNC2=C(C(=O)C(F)(F)F)CCC2)c1O | u | 3.4% | -10.7% | 10µM* | 6.31µM*
CCOC(=O)COc1ccc(S(=O)(=O)NCc2ccncc2)cc1 | 4.1% | 18.0% | 6.7% | 11.2µM* | u
C/C(=N\NC(=O)c1ccncc1)c1cccc(NC(=O)c2ccc(C(C)(C)C)cc2)c1 | 1.4% | 14.7% | x | 3.98µM* | 4.47µM*
COC(=O)c1ccc(C)c(NS(=O)(=O)c2ccc(OC)cc2)c1 | -4.9% | -4.6% | 0.794µM* | -12.3% | u
SMILES | PLK1 PBD block | Sfp PPTase inh | ALDH1A1 block | Gal4-VP16 FLuc | RORgamma inh
Oc1cccc(/C=N/n2c(C3CCCCC3)n[nH]c2=S)c1 | u | -7.1% | x | -3.6% | u
CC(c1nc2ccccc2n1Cc1ccccc1)N1CCCCC1 (stereo not drawn) | -10.8% | -1.1% | x | u | 14.1µM*
O=C(C[n+]1ccc(-c2cc(C(=O)Nc3cccc(C(F)(F)F)c3)c3ccccc3n2)cc1)c1cccc([N+](=O)[O-])c1 | u | 50.1µM* | -3.7% | -3.7% | -21.2%
COc1cc(OC)cc(C(=O)NNC(=S)Nc2ccc(S(N)(=O)=O)cc2)c1 | u | -7.6% | 11.2µM* | 0.5%[10 µM] | -41.6%
COc1cc(/C=C/CNC[C@H]2O[C@@H](n3cnc4c(N)ncnc43)[C@H](O)[C@@H]2O)ccc1O | -8.3% | x | x | x | x
CC(C)Oc1ccc(CC(=O)NNC(=S)Nc2ccccc2)cc1 | -2.0% | 21.1% | x | -9.6% | u
CNC(=S)Nc1cccc(C(C)=O)c1 | -25.0% | 16.7% | u | 0.4% | -13.8%
O=c1c(-c2cc(F)cc(F)c2)nc2cncnc2n1C1CC1 | x | 19.9% | 8.9% | 15.0% | 18.3%
CC(C)Nc1nnc(SCc2cc(=O)n3ccsc3n2)s1 | -13.9% | 56.2µM* | u | -2.3% | 15.7%
CC(C)=CC(=O)OCC(=O)Nc1cc([N+](=O)[O-])ccc1F | -2.2% | 3.4% | 8.3% | -1.0% | 1.5%
O=C(O)c1ccc(Cn2cc(/C=C\[N+](=O)[O-])c3ccccc32)o1 | 26.7µM* | -26.5% | x | -3.8% | -42.9%
CCN(CC)c1ccc(/C=N\NC(=O)c2cccc3cc[nH]c23)cc1 | 8.7% | 4.7% | x | 17.8µM* | 7.08µM*
Cc1nn(-c2ccccc2)c(C)c1/C=N/Nc1nc2ccccc2[nH]1 | -13.7% | -6.7% | -7.2% | -2.0% | 5.4%
Cc1ccc(NC(=S)C2=C(O)c3ccccc3N(C)S2(=O)=O)cc1 | u | 11.7% | u | 17.8µM* | u
Cc1ccccc1C(=O)NNC(=O)Nc1ccccc1 | x | 15.7% | 7.7% | -3.9% | -34.1%
Cc1cc(C(=O)Cn2nc(C(=O)O)c3ccccc3c2=O)c(C)n1C1CC1 | 3.8% | -8.4% | 21.6% | -2.1% | 19.8%
COc1ccc(C(C#N)=C2C=CC(=NO)C=C2)cc1 | 26.7µM* | 25.1µM* | x | u | u
Cc1c(/C(O)=C2/C(=O)C(=O)N(CCN3CCOCC3)C2c2ccccn2)cnn1-c1ccccc1 (stereo not drawn) | -22.4% | u | u | u | 1.12µM*
CCCCNC(=S)NNC(=O)c1cc(-c2ccncc2)nc2ccccc12 | -9.2% | 11.0% | x | -18.7% | 11.2µM*
COc1cc(NC(=S)NCCc2c[nH]c3ccccc23)c(OC)cc1Cl | 1.4% | 22.6% | 7.1% | 3.55µM* | 7.08µM*
CC(C)CNC(=S)NC1CC2CCC(C1)N2Cc1ccccc1 (stereo not drawn) | -9.7% | -4.4% | u | u | 10µM*
CCCCc1nnc(NC(=O)C23CC4CC(CC(NC(C)=O)(C4)C2)C3)s1 | -15.9% | 15.7% | x | 0.2% | 0.7%
